# Results filed as inconclusive are left out. The source made the active and inactive calls. Calls come from the whole dose curve; as a rule, active = well fitted cell-killing curve with a large enough effect in the repeat runs; inconclusive = weak or mixed curves, or effect the other way; inactive = no such curve, though single readings can be large or run the other way.
# Test: Caspase-3/7 induction in CHO-K1 cells by small molecules, qHTS cell viability counter screen (AID 1346979); note: nearly all actives have a fitted effect of over 35% in size
# Conditions: CellTiter-Fluor fluorescence, 17 h; series mostly up to 92.4 µM; activity change, negative = cytotoxicity: at the top concentration
# Text: National Center for Advancing Translational Sciences [NCATS]
# NIH Chemical Genomics Center [NCGC]
# U.S. Environmental Protection Agency [EPA]
# National Institutes of Environmental Health Sciences [NIEHS]
# National Toxicology Program [NTP]
# U.S. Food and Drug Administration [FDA]
# Apoptosis is a process of programmed cell death and plays a central role in the development of multicellular organisms. It is a highly regulated process and induces cell death by activating caspases, which are the members of cysteine aspartic acid-specific protease (caspase) family. Caspases involved in apoptosis are classified by their mechanism of action as initiator caspases (caspase-2, -8, -9 and -10) and executioner caspases (caspase-3, -6, and -7). Inhibition of apoptosis results in number of cancers, autoimmune diseases, inflammatory diseases and viral infection. To identify small molecule compounds that induce apoptosis, a homogeneous, luminescent Caspase-Glo 3/7 assay was used. Wild type CHO-K1 cells were used to screen Tox21 libraries for identifying caspase-3/7 activity inducers. Also cytotoxicity of the compounds was tested in parallel by measuring the cell viability using CellTiter-Fluor assay system in the same wells.
# Tox21 Assay Protocol Summary:
# CHO-K1 cells were dispensed at 1,500 per well in 5uL of culture medium into white solid bottom 1536-well plates (Corning Life Sciences, Corning, NY) using a Multidrop Combi (Thermo Scientific, Waltham, MA) dispenser. The assay plates were incubated at 37 C and 5% CO2 for 5hr, and then 23nL of compounds dissolved in DMSO and positive control were transferred using a Pintool station (Wako, San Diego, CA). The assay plates were incubated at 37C and 5% CO2 for 17hr. For cytotoxicity read, after 16hr incubation at 37C, 1uL CellTiter-Fluor reagent (Promega Corporation, Madison, WI) was added to each well of the assay plates using Flying Reagent Dispenser (FRD, Aurora Discovery, San Diego, CA). After 1hr incubation at 37C and 5% CO2, the fluorescence signal was quantified using a ViewLux plate reader (PerkinElmer, Shelton, CT).
# % is set by controls: 0 for no effect and ±100 for the full control effect; potency is the fitted concentration of half-maximal effect.
Structure (SMILES),"activity change, negative = cytotoxicity",Potency
CCC(C)(C)OC,-0.052% (inactive),–
O=C(O)C[C@H](NC(=O)OCc1ccccc1)C(=O)O,12.6% (inactive),–
CC/C=C1/OC(=O)c2ccccc21,3.31% (inactive),–
CC(C)=CC(=O)C=C(C)C,4.39% (inactive),–
C=C1CCC2CC1C2(C)C (stereo not given),6.76% (inactive),–
Nc1ncnc2c1ncn2[C@H]1CC[C@@H](CO)O1,6.23% (inactive),–
CN1CCCC(n2nc(Cc3ccc(Cl)cc3)c3ccccc3c2=O)CC1 (stereo not given),–,29.8 µM (active)
CCCCC(CC)CN (stereo not given),7.43% (inactive),–
CCOC(=O)OC(C)OC(=O)[C@@H]1N2C(=O)[C@@H](NC(=O)[C@H](N)c3ccccc3)[C@H]2SC1(C)C (stereo not given in full),-2.26% [at 42.5 µM] (inactive),–
FC(F)(F)c1ccccc1Cl,-2.67% (inactive),–
CC(CN(C)C)C(C)(O)Cc1ccc(Cl)cc1 (stereo not given),1.6% [at 42.5 µM] (inactive),–
Cc1ccccc1S,-0.254% [at 42.5 µM] (inactive),–
C=C1C[C@@]23CC[C@H]4[C@@](C)(CCC[C@@]4(C)C(=O)O[C@@H]4O[C@H](CO)[C@@H](O)[C@H](O)[C@H]4O)[C@@H]2CC[C@]1(O[C@@H]1O[C@H](CO)[C@@H](O)[C@H](O[C@@H]2O[C@H](CO)[C@@H](O)[C@H](O)[C@H]2O)[C@H]1O[C@@H]1O[C@H](CO)[C@@H](O)[C@H](O)[C@H]1O)C3,0.229% (inactive),–
O=C1c2ccccc2C(=O)c2c(O)c(O)cc(O)c21,–,48.6 µM (active)
CCCC(=O)C(=O)O,-3.24% (inactive),–
NNC(=O)CP(=O)(c1ccccc1)c1ccccc1,6.73% [at 42.5 µM] (inactive),–
O=C(O)c1cccc(-c2noc(-c3ccccc3F)n2)c1,-1.26% [at 42.5 µM] (inactive),–
COc1ccc(OC(=O)N(CC(=O)O)Cc2ccc(OCCc3nc(-c4ccccc4)oc3C)cc2)cc1,5.42% [at 42.5 µM] (inactive),–
CC(C)C(O)(c1ccc(OC(F)(F)F)cc1)c1cncnc1 (stereo not given),-3.55% (inactive),–
O=C(O)c1ccc(OCCCOc2ccc(C(=O)O)cc2)cc1,4.8% [at 42.5 µM] (inactive),–

Structure (SMILES),"activity change, negative = cytotoxicity",Potency
O=c1cc(-c2ccccc2)oc2cc(O)cc(O)c12,–,61.1 µM (active)
Cc1ccc(OC(=O)c2ccccc2O)cc1,-0.635% (inactive),–
OCCOCC#CCOCCO,0.264% (inactive),–
CC(=O)c1ccc([N+](=O)[O-])cc1,0.468% (inactive),–
C=CC(=O)OCC1CC2CC1C1CCC(COC(=O)C=C)C21 (stereo not given),–,48.6 µM (active)
CC1(C)S[C@@H]2[C@H](NC(=O)C(c3ccccc3)S(=O)(=O)O)C(=O)N2[C@H]1C(=O)O (stereo not given in full),-0.0593% [at 42.5 µM] (inactive),–
O=C(/C=C/c1ccccc1)OCCc1ccccc1,5.75% (inactive),–
C[C@@H]1CC(=O)NN=C1c1ccc(NN=C(C#N)C#N)cc1,–,11.9 µM (active)
CCCCCCCC/C=C\CCCCCCCCCCCC(=O)O,3% (inactive),–
Cc1ccc(Cl)c(Nc2ccccc2C(=O)O)c1Cl,-3.89% [at 42.5 µM] (inactive),–
CCOC(=O)C1=C(C)NC(C)=C(C(=O)OC)C1c1cccc(Cl)c1Cl (stereo not given),–,13.3 µM (active)
Nc1cccc2c1CN(C1CCC(=O)NC1=O)C2=O (stereo not given),5.47% [at 42.5 µM] (inactive),–
CN1C(=O)N(c2ccccc2Br)Cc2cnc(Nc3ccc4c(c3)OCC(CO)O4)nc21 (stereo not given),–,24.3 µM (active)
Cc1[nH]cnc1CN1CCc2c(c3ccccc3n2C)C1=O,-6.48% [at 42.5 µM] (inactive),–
C1COC1,2.86% (inactive),–
CCC=CC#N,2.41% (inactive),–
O=C1c2ccccc2C(=O)C1c1ccc(Br)cc1,1.89% [at 42.5 µM] (inactive),–
O=c1c(O)c(-c2ccc(O)cc2)oc2cc(O)cc(O)c12,–,60.9 µM (active)
O=C(CCCN1CC=C(n2c(=O)[nH]c3ccccc32)CC1)c1ccc(F)cc1,-4.38% [at 42.5 µM] (inactive),–
NC(=O)c1ccncc1,4.49% (inactive),–
